# Experimental data published in PubChem BioAssay (NCI).
# The panel holds about 79,000 compounds, 15% with a hit somewhere; the sample as a whole holds those more often. Unmarked numbers belong to inactive results. The source made the active and inactive calls. Rule as the data show it: active = growth inhibition above about 70%; inactive = the rest.
# What was measured:
# [1] = NCI Yeast Anticancer Drug Screen. Data for the rad52 strain (AID 147);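 also: 0% = growth of vehicle-treated control cultures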; settings: S. cerevisiae rad52 mutant growth inhibition, active compounds read high
# In short: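 Screen used a yeast mutant impaired in DNA repair. After compound exposure, growth was measured. Values reflect inhibition compared with vehicle-treated cells.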
# [2] = NCI Yeast Anticancer Drug Screen. Data for the wt1 strain (AID 149);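 also: 0% = growth of vehicle-treated wt1 cultures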; settings: S. cerevisiae wt1 strain (SPY 50644) growth inhibition, active compounds read high
# In short: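 wt1 yeast, compound-treated; % growth inhibition vs vehicle control.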
# [3] = NCI Yeast Anticancer Drug Screen. Data for the rad50EPP+ strain (AID 151);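 also: 0% = growth of vehicle-treated control cultures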; settings: S. cerevisiae rad50 mutant strain, active compounds read high
# In short: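 Exposing the rad50EPP+ strain to each compound, growth was compared with vehicle-only cultures to give inhibition.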
# [4] = NCI Yeast Anticancer Drug Screen. Data for the rad50 strain (AID 155);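 also: 0% = growth of vehicle-only cultures of the same strain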; settings: S. cerevisiae rad50 strain growth inhibition, active compounds read high
# In short: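 Genetically altered yeast (DNA repair pathway); compound treatment; growth inhibition vs vehicle ctrl.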
# [5] = NCI Yeast Anticancer Drug Screen. Data for the mec2-1 strain (AID 157); settings: S. cerevisiae mec2-1 strain, active compounds read high
# In short: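 Readout is yeast growth inhibition, normalised to vehicle-treated controls, in the mec2-1 strain exposed to compound.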
# [6] = NCI Yeast Anticancer Drug Screen. Data for the rad14 strain (AID 159);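 also: 0% = growth of vehicle-treated control cultures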; settings: S. cerevisiae rad14 strain growth inhibition, active compounds read high
# In short: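 Test compounds were applied to a repair-deficient yeast strain. Its growth was then compared with that of cultures given vehicle alone, and inhibition was expressed relative to those controls.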
# [7] = NCI Yeast Anticancer Drug Screen. Data for the sgs1 mgt1 strain (AID 161);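 also: 0% = growth of cultures given vehicle only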; settings: S. cerevisiae sgs1 mgt1 strain, active compounds read high
# In short: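 Percent growth inhibition was derived by comparing compound-exposed mutant yeast with vehicle-exposed cultures. The strain carries alterations in DNA damage repair.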
# [8] = NCI Yeast Anticancer Drug Screen. Data for the CLN2oe strain (AID 163);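 also: 0% = growth of vehicle-only control cultures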; settings: S. cerevisiae CLN2oe strain, active compounds read high
# In short: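 Values reflect how much compound exposure reduced yeast growth, referenced to vehicle-exposed cells. Assay organism is a strain with a defined genetic change affecting cell-cycle control.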
# [9] = NCI Yeast Anticancer Drug Screen. Data for the bub3 strain (AID 167); settings: S. cerevisiae bub3 mutant strain, active compounds read high
# In short: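 Yeast carrying a defined mutation is treated with each compound, and growth is compared with that of vehicle-exposed cells to give inhibition.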
# [10] = NCI Yeast Anticancer Drug Screen. Data for the wt2 strain (AID 169);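 also: 0% = growth of vehicle-treated yeast cultures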; settings: S. cerevisiae wt2 strain growth inhibition, active compounds read high
# In short: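 Values express reduction in yeast growth under compound treatment, referenced to vehicle-treated cells.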
# [11] = NCI Yeast Anticancer Drug Screen. Data for the mlh1 strain (AID 171);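 also: 0% = growth of vehicle-treated control cultures of the same strain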; settings: S. cerevisiae mlh1 strain growth inhibition, active compounds read high
# In short: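 Steps: expose the defined-mutant yeast strain to compound; expose a parallel culture to vehicle; measure growth; express compound effect as inhibition relative to the vehicle culture.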
# [12] = NCI Yeast Anticancer Drug Screen. Data for the sgs1 strain (AID 173);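 also: 0% = growth of vehicle-only control cultures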; settings: S. cerevisiae sgs1 mutant, active compounds read high
# In short: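 Treat defined-mutant yeast with compound; measure growth; calculate inhibition relative to vehicle-treated cells.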
# [13] = NCI Yeast Anticancer Drug Screen. Data for the mlh1 rad18 strain (AID 175); settings: S. cerevisiae mlh1 rad18 strain growth inhibition, active compounds read high
# In short: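 Test agents were incubated with a yeast strain of defined genotype (DNA damage repair defect). Inhibition of growth was derived by comparison with vehicle-exposed cultures.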
# [14] = NCI Yeast Anticancer Drug Screen. Data for the rad18 strain (AID 177); settings: S. cerevisiae rad18 mutant growth inhibition, active compounds read high
# In short: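 A genetically defined yeast mutant impaired in DNA damage repair was treated with test compounds, then its growth was measured against cultures receiving vehicle alone.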
# [15] = NCI Yeast Anticancer Drug Screen. Data for the cln2 rad14 strain (AID 165);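 also: 0% = growth equal to vehicle treated cultures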; settings: S. cerevisiae cln2 rad14 strain, active compounds read high
# In short: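 Relative to vehicle controls, growth inhibition of compound-treated cln2 rad14 yeast was recorded.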
# [16] = at 5.0 µM (retest, dose inferred, filed as 0.5)
# [17] = at 50.0 µM (retest, dose inferred, filed as 5.0)
structure (smiles),measurement,setting,value
CCOC(=O)C(NC(=O)CC)(N1CCN(c2cc3c(cc2F)c(=O)c(C(=O)O)cn3C2CC2)CC1)C(F)(F)F (stereo not drawn),growth inhibition,[1]; at 1.2 µM,0%
same,growth inhibition,[1]; at 3.7 µM,3%
same,growth inhibition,[1]; at 11.0 µM,44%
same,growth inhibition,[1]; at 33.0 µM,91% (active)
same,growth inhibition,[1]; at 100.0 µM,97% (active)
same,growth inhibition,[2]; at 1.2 µM,-2%
same,growth inhibition,[2]; at 3.7 µM,1%
same,growth inhibition,[2]; at 11.0 µM,0%
same,growth inhibition,[2]; at 33.0 µM,14%
same,growth inhibition,[2]; at 100.0 µM,66%
same,growth inhibition,[3]; at 1.2 µM,-1%
same,growth inhibition,[3]; at 3.7 µM,1%
same,growth inhibition,[3]; at 11.0 µM,3%
same,growth inhibition,[3]; at 33.0 µM,3%
same,growth inhibition,[3]; at 100.0 µM,11%
same,growth inhibition,[4]; at 1.2 µM,0%
same,growth inhibition,[4]; at 3.7 µM,5%
same,growth inhibition,[4]; [16],-10%
same,growth inhibition,[4]; at 11.0 µM,47%
same,growth inhibition,[4]; at 33.0 µM,90% (active)
same,growth inhibition,[4]; [17],61%
same,growth inhibition,[4]; at 50.0 µM,91.5% (active)
same,growth inhibition,[4]; at 100.0 µM,97% (active)
same,growth inhibition,[5]; at 1.2 µM,-1%
same,growth inhibition,[5]; at 3.7 µM,-5%
same,growth inhibition,[5]; [16],0%
same,growth inhibition,[5]; at 11.0 µM,1%
same,growth inhibition,[5]; at 33.0 µM,47%
same,growth inhibition,[5]; [17],6%
same,growth inhibition,[5]; at 50.0 µM,84.1% (active)
same,growth inhibition,[5]; at 100.0 µM,96% (active)
same,growth inhibition,[6]; at 1.2 µM,0%
same,growth inhibition,[6]; at 3.7 µM,2%
same,growth inhibition,[6]; at 11.0 µM,6%
same,growth inhibition,[6]; at 33.0 µM,29%
same,growth inhibition,[6]; at 100.0 µM,91% (active)
same,growth inhibition,[7]; [16],-2%
same,growth inhibition,[7]; [17],15%
same,growth inhibition,[7]; at 50.0 µM,28.6%
same,growth inhibition,[8]; at 1.2 µM,1%
same,growth inhibition,[8]; at 3.7 µM,3%
same,growth inhibition,[8]; at 11.0 µM,-3%
same,growth inhibition,[8]; at 33.0 µM,21%
same,growth inhibition,[8]; at 100.0 µM,86% (active)
same,growth inhibition,[9]; at 1.2 µM,-40%
same,growth inhibition,[9]; at 3.7 µM,0%
same,growth inhibition,[9]; [16],-14%
same,growth inhibition,[9]; at 11.0 µM,0%
same,growth inhibition,[9]; at 33.0 µM,18%
same,growth inhibition,[9]; [17],2%
same,growth inhibition,[9]; at 50.0 µM,79.1% (active)
same,growth inhibition,[9]; at 100.0 µM,91% (active)
same,growth inhibition,[10]; at 1.2 µM,-1%
same,growth inhibition,[10]; at 3.7 µM,-4%
same,growth inhibition,[10]; at 11.0 µM,-2%
same,growth inhibition,[10]; at 33.0 µM,10%
same,growth inhibition,[10]; at 100.0 µM,84% (active)
same,growth inhibition,[11]; at 1.2 µM,-1%
same,growth inhibition,[11]; at 3.7 µM,0%
same,growth inhibition,[11]; at 11.0 µM,0%
same,growth inhibition,[11]; at 33.0 µM,16%
same,growth inhibition,[11]; at 100.0 µM,85% (active)
same,growth inhibition,[12]; at 1.2 µM,0%
same,growth inhibition,[12]; at 3.7 µM,1%
same,growth inhibition,[12]; at 11.0 µM,4%
same,growth inhibition,[12]; at 33.0 µM,28%
same,growth inhibition,[12]; at 100.0 µM,88% (active)
same,growth inhibition,[13]; [16],-3%
same,growth inhibition,[13]; [17],21%
same,growth inhibition,[13]; at 50.0 µM,74.5% (active)
same,growth inhibition,[14]; at 1.2 µM,-2%
same,growth inhibition,[14]; at 3.7 µM,-2%
same,growth inhibition,[14]; at 11.0 µM,0%
same,growth inhibition,[14]; at 33.0 µM,23%
same,growth inhibition,[14]; at 100.0 µM,91% (active)
O=Cc1coc2ccccc2c1=O,growth inhibition,[1]; at 1.2 µM,-9%
same,growth inhibition,[1]; at 3.7 µM,3%
same,growth inhibition,[1]; at 11.0 µM,11%
same,growth inhibition,[1]; at 33.0 µM,22%
same,growth inhibition,[1]; at 100.0 µM,48%
same,growth inhibition,[2]; at 1.2 µM,10%
same,growth inhibition,[2]; at 3.7 µM,19%
same,growth inhibition,[2]; at 11.0 µM,18%
same,growth inhibition,[2]; at 33.0 µM,22%
same,growth inhibition,[2]; at 100.0 µM,42%
same,growth inhibition,[3]; at 1.2 µM,2%
same,growth inhibition,[3]; at 3.7 µM,11%
same,growth inhibition,[3]; at 11.0 µM,28%
same,growth inhibition,[3]; at 33.0 µM,66%
same,growth inhibition,[3]; at 100.0 µM,91% (active)
same,growth inhibition,[4]; at 1.2 µM,-23%
same,growth inhibition,[4]; at 3.7 µM,10%
same,growth inhibition,[4]; [16],12%
same,growth inhibition,[4]; at 11.0 µM,17%
same,growth inhibition,[4]; at 33.0 µM,24%
same,growth inhibition,[4]; [17],26%
same,growth inhibition,[4]; at 50.0 µM,20.4%
same,growth inhibition,[4]; at 100.0 µM,57%
same,growth inhibition,[5]; at 1.2 µM,-7%
same,growth inhibition,[5]; at 3.7 µM,12%
same,growth inhibition,[5]; [16],-15%
same,growth inhibition,[5]; at 11.0 µM,18%
same,growth inhibition,[5]; at 33.0 µM,18%
same,growth inhibition,[5]; [17],70% (active)
same,growth inhibition,[5]; at 50.0 µM,35.2%
same,growth inhibition,[5]; at 100.0 µM,65%
same,growth inhibition,[6]; at 1.2 µM,-16%
same,growth inhibition,[6]; at 3.7 µM,-7%
same,growth inhibition,[6]; at 11.0 µM,8%
same,growth inhibition,[6]; at 33.0 µM,16%
same,growth inhibition,[6]; at 100.0 µM,95% (active)
same,growth inhibition,[7]; [16],9%
same,growth inhibition,[7]; [17],98% (active)
same,growth inhibition,[7]; at 50.0 µM,89.7% (active)
same,growth inhibition,[15]; [16],6%
same,growth inhibition,[15]; [17],19%
same,growth inhibition,[15]; at 50.0 µM,75.2% (active)
same,growth inhibition,[9]; at 1.2 µM,5%
same,growth inhibition,[9]; at 3.7 µM,13%
same,growth inhibition,[9]; [16],2%
same,growth inhibition,[9]; at 11.0 µM,8%
same,growth inhibition,[9]; at 33.0 µM,15%
same,growth inhibition,[9]; [17],87% (active)
same,growth inhibition,[9]; at 50.0 µM,88.8% (active)
same,growth inhibition,[9]; at 100.0 µM,51%
same,growth inhibition,[10]; at 1.2 µM,-17%
same,growth inhibition,[10]; at 3.7 µM,-11%
same,growth inhibition,[10]; at 11.0 µM,3%
same,growth inhibition,[10]; at 33.0 µM,12%
same,growth inhibition,[10]; at 100.0 µM,99% (active)
same,growth inhibition,[11]; at 1.2 µM,1%
same,growth inhibition,[11]; at 3.7 µM,5%
same,growth inhibition,[11]; at 11.0 µM,24%
same,growth inhibition,[11]; at 33.0 µM,30%
same,growth inhibition,[11]; at 100.0 µM,61%
same,growth inhibition,[13]; [16],-1%
same,growth inhibition,[13]; [17],16%
same,growth inhibition,[13]; at 50.0 µM,62.4%
same,growth inhibition,[14]; at 1.2 µM,5%
same,growth inhibition,[14]; at 3.7 µM,19%
same,growth inhibition,[14]; at 11.0 µM,18%
same,growth inhibition,[14]; at 33.0 µM,20%
same,growth inhibition,[14]; at 100.0 µM,67%
